The values that follow come from PubChem BioAssay.

Test [1] can be described thus: antimalarial activity against Dd2 strain (AID 2302;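 active = growth inhibition above 50% at the single 2 µM test dose, taken to imply half-maximal potency below 2 µM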;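 note: 0% = DMSO untreated growth and 100% = chloroquine plus artemisinin killed control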). The note with it: P. falciparum Dd2 in RBCs, LDH growth readout, 72 h; at 2 µM; stronger effect = higher value.
Test [2] is described as follows: HepG2 cytotoxicity, primary screen, cytotoxicity control for P. falciparum antimalarial project, cell-based, ATP luminescence (AID 2303;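 active = inhibition above 50%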;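 note: 0% = DMSO wells and 100% = digitonin-killed cells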). The note with it: HepG2 viability, 24-48 h, at 10 µM, stronger effect = higher value.
In test [3] the target is L-lactate dehydrogenase (Plasmodium falciparum (isolate CDC / Honduras)) (UniProt Q27743). Nature of the test: PfLDH activity inhibition – cell lysate, 3D7 strain, counter-screen for P. falciparum growth inhibition project (AID 2304).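 Note: 0% = vehicle and 100% = reference inhibitor.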 The note with it: P. falciparum 3D7 crude extract, LDH APAD/NBT absorbance; at 2 µM; stronger effect = higher value. (Counterscreens check selectivity or assay interference.)

Test [4] is described as follows: inhibition of 3D7 malaria parasite growth – strain 3D7 (AID 2306).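 Note: 0% = DMSO wells and 100% = chloroquine plus artemisinin control wells.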 The note with it: P. falciparum 3D7 erythrocytic growth, LDH absorbance, 72 h; at 2 µM; stronger effect = higher value.
Test [5] has as its target Calcium-dependent protein kinase 1 (Plasmodium falciparum (isolate 3D7)) (UniProt P62344). Put plainly: PfCDPK1 kinase inhibitors, biochemical, TCAMS library (AID 1159585; cut-off not given, nearly all actives have IC50 up to about 0.98 µM;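 note: inhibitors leave more ATP so luminescence rises with inhibition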). The note with it: recombinant PfCDPK1, Kinase-Glo ATP depletion luminescence.
The target in test [6] is Plasmodium falciparum protein kinase 6 (PK6, PF3D7_1337100) (UniProt Q8IDW1). Put plainly: PfPK6 kinase inhibitors, biochemical, TCAMS library (AID 1159586). The note with it: recombinant PfPK6, Kinase-Glo ATP depletion luminescence.
Test [7] concerns the target Protein kinase 7 (PK7), Plasmodium falciparum 3D7 (PF3D7_0213400) (UniProt Q7YTF7). Put plainly: inhibition of Plasmodium PK7 catalytic activity – biochemical, TCAMS antimalarial set, Kinase-Glo luminescence (AID 1159587). The note with it: recombinant PfPK7, Kinase-Glo ATP depletion luminescence.
Test [8] has as its target Calcium-dependent protein kinase 4 (Plasmodium falciparum (isolate 3D7)) (UniProt Q8IBS5). Put plainly: PfCDPK4 kinase inhibitors, biochemical, TCAMS library (AID 1159588; cut-off not given, nearly all actives have IC50 up to about 0.91 µM). The note with it: recombinant PfCDPK4, Kinase-Glo ATP depletion luminescence. In general terms: Kinase-Glo reads ATP consumption through a luciferase reaction.

A number with no mark means an inactive call. For some of these results: Results with a measured potency or affinity are listed apart. The source made the active and inactive calls. Unless noted, the rule behind the calls is not given here. Residues, ends and D or L forms follow the SMILES beside them. *: point of attachment. Octanoyl = CCCCCCCC(=O)*

Plasmodium falciparum protein kinase 6 (PK6, PF3D7_1337100), sequence (Q8IDW1 1-305): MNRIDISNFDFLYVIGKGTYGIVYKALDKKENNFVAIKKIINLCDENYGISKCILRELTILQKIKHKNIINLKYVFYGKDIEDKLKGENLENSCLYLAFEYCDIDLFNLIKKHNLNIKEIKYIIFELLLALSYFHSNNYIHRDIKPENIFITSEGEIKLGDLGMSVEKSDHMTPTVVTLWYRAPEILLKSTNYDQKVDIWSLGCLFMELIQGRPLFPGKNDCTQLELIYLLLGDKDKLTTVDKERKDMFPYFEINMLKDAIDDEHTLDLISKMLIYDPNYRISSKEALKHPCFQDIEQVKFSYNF
L-lactate dehydrogenase (Plasmodium falciparum (isolate CDC / Honduras)), sequence (Q27743 whole entry, looked up): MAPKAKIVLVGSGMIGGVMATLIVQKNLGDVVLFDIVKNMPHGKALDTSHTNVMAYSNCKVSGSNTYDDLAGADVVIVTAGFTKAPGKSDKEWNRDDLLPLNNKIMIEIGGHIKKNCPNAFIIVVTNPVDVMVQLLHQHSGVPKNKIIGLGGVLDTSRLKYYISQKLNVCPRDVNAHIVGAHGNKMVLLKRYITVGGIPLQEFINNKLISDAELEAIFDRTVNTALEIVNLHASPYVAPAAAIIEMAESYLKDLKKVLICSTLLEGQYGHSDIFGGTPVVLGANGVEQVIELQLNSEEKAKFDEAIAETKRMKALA
Protein kinase 7 (PK7), Plasmodium falciparum 3D7 (PF3D7_0213400), sequence (Q7YTF7 1-343): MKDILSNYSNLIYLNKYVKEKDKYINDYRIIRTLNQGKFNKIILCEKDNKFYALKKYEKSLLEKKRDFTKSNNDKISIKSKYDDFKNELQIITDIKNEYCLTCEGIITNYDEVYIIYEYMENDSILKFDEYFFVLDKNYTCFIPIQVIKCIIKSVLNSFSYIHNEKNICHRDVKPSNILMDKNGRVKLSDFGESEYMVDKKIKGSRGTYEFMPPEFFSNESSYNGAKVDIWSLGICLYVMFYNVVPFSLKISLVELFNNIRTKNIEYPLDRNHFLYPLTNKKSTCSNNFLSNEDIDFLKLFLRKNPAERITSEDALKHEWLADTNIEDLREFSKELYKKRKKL
Calcium-dependent protein kinase 4 (Plasmodium falciparum (isolate 3D7)), sequence (Q8IBS5 whole entry, looked up): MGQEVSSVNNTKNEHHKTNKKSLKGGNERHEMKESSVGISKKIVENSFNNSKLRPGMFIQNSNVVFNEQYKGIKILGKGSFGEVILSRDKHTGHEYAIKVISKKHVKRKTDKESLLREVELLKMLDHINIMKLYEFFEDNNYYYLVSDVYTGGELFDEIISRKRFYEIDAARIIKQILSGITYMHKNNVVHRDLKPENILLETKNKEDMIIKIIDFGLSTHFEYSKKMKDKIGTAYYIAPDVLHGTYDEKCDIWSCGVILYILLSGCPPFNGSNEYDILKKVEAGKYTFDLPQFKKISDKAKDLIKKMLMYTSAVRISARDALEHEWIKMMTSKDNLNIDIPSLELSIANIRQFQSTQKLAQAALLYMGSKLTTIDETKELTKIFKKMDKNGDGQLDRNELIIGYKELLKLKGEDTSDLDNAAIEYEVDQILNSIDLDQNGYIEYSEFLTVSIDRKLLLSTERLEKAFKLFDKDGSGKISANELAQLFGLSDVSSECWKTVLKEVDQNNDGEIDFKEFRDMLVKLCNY
Calcium-dependent protein kinase 1 (Plasmodium falciparum (isolate 3D7)), sequence (P62344 whole entry, looked up): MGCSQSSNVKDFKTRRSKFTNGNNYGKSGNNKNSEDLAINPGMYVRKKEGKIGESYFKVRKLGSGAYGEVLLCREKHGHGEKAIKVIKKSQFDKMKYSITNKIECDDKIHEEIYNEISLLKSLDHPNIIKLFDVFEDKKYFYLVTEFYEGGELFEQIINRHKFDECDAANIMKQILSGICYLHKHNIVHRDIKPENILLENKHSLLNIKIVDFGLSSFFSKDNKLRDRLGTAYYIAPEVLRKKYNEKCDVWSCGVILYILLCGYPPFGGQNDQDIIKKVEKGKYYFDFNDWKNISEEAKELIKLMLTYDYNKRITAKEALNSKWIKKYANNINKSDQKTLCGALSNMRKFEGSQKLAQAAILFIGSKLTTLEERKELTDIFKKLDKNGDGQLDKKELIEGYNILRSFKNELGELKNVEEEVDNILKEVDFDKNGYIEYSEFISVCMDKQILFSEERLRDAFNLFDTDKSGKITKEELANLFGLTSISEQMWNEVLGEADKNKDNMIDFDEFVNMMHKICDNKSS

For orientation: inhibition means the drop in the measured response relative to a control, in per cent. In the case of `COc1cccc(C(=O)Nc2ccc(Nc3nc(C)cc(N4CCCCC4)n3)cc2)c1OC`, the growth inhibition in test [1] is 27%; in test [4], 92% (active). The inhibition in test [2] was 47%; in test [3], 1%. In addition, the outcome in test [5], in test [6], in test [7] and in test [8] was inactive.

Consider `NCc1ccc(CNCc2cccc(-c3cccc(-c4nc5ccc(F)cc5[nH]4)c3)c2)cc1`, for which the figures for the growth inhibition in test [1] and in test [4] were 34% and 101% (active), respectively. Besides, the figures for the inhibition in test [2] and in test [3] were 15% and -2%, respectively. In addition, the result in test [5], in test [6], in test [7] and in test [8] was inactive.

For the molecule `COc1cccc2c(NN=Cc3ccccc3Cl)cc(C)nc12`, the growth inhibition in test [1] is 100% (active); in test [4] it was 102% (active). For the same molecule, the inhibition in test [2] was 22%; in test [3] it was -2%. The outcome in test [5], in test [6], in test [7] and in test [8] was inactive.

`CCOC(=O)c1cnc2cc(N3CCCC3)c(Cl)cc2c1OCC`: the growth inhibition in test [1] and in test [4] was 97% (active) each time. Further, the inhibition in test [2] was 0%; in test [3], -2%. For the same molecule, the outcome in test [5], in test [6], in test [7] and in test [8] was inactive.

On to `COc1ccc(CNCc2cccc(-c3cccc(-c4nc5ccccc5[nH]4)c3)c2)cc1`, for which the growth inhibition in test [1] is 50% (active); in test [4], 102% (active). Further, the inhibition in test [2] was 24%; in test [3], 1%. Besides, the result in test [5], in test [6], in test [7] and in test [8] was inactive.

`Cc1cc(NC(=O)Nc2cccc(N(C)C)c2)c2ccccc2n1`: the growth inhibition in test [1] is 95% (active); in test [4], 97% (active). The inhibition is 0% in test [2] and 4% in test [3]. In addition, the outcome in test [5], in test [6], in test [7] and in test [8] was inactive.

With `O=c1cc(NCCCNC(c2ccccc2)c2ccc(Cl)c(Cl)c2)[nH]c2ccccc12` (stereo not given), the growth inhibition in test [1] is 94% (active); in test [4], 89% (active). In addition, the inhibition in test [2] is 13%; in test [3], 3%. Moreover, the result in test [5], in test [6], in test [7] and in test [8] was inactive.

For the molecule `CN1CCC(C(=O)N(Cc2ccc(-c3ccc(CNCCc4ccc(S(C)(=O)=O)cc4)cn3)cc2)Cc2cccc(F)c2)CC1`, the growth inhibition in test [1] is 90% (active); in test [4] it was 98% (active). Also, the inhibition in test [2] is 10%; in test [3] it was -4%. The outcome in test [5], in test [6], in test [7] and in test [8] was inactive.

Consider `COc1c(C2CCN(CCCCNC(=O)c3cc(-c4ccc(Cl)cc4)[nH]c3C)CC2)ccc2c1CCCC2`, for which the results for the growth inhibition in test [1] and in test [4] were 91% (active) and 100% (active), respectively. Moreover, the inhibition was 53% (active) in test [2] and -6% in test [3]. Moreover, the outcome in test [5], in test [6], in test [7] and in test [8] was inactive.

Consider `CCOc1ccc2c(NN=Cc3cccc(Cl)c3)cc(C)nc2c1`, for which the growth inhibition is 34% in test [1] and 93% (active) in test [4]. The values for the inhibition in test [2] and in test [3] were -5% and -2%, respectively. Also, the outcome in test [5], in test [6], in test [7] and in test [8] was inactive.

Consider `COc1ccc(Br)cc1/C=C/C(=O)Nc1ccc(C2CCCN(C)C2)cc1` (stereo not given), for which the values for the growth inhibition in test [1] and in test [4] were 35% and 100% (active), respectively. Besides, the inhibition was 18% in test [2] and -2% in test [3]. The outcome in test [5], in test [6], in test [7] and in test [8] was inactive.

On to `CCCCCCCC(=O)N[C@@H](Cc1ccccc1)C(=O)N[C@H](C(=O)O)C(C)C` (Octanoyl-Phe-Val-OH), for which the growth inhibition in test [1] is -7%; in test [4] it was 89% (active). The inhibition is -8% in test [2] and 2% in test [3]. Further, the result in test [5], in test [6], in test [7] and in test [8] was inactive.

On to `Cc1ccc(C(NC(=O)C2CCCCC2)c2ccc3cccnc3c2O)cc1` (stereo not given), for which the figures for the growth inhibition in test [1] and in test [4] were 59% (active) and 91% (active), respectively. Besides, the inhibition in test [2] was 69% (active); in test [3], 2%. In addition, the result in test [5], in test [6], in test [7] and in test [8] was inactive.

On to `CC1(C)CN(CCC2CCC(NC(=O)/C=C/c3ccccc3F)CC2)Cc2ccc(C#N)cc21` (stereo not given), for which the values for the growth inhibition in test [1] and in test [4] were 82% (active) and 89% (active), respectively. For the same molecule, the inhibition in test [2] is -1%; in test [3], -3%. In addition, the result in test [5], in test [6], in test [7] and in test [8] was inactive.

For `Fc1cccc(COc2ccc(Nc3ncnc4ccc(C#C[C@H]5CCCN5)cc34)cc2Cl)c1`, the results for the growth inhibition in test [1] and in test [4] were 26% and 91% (active), respectively. In addition, the results for the inhibition in test [2] and in test [3] were 7% and -2%, respectively. Besides, the result in test [5], in test [6], in test [7] and in test [8] was inactive.

Consider `Cc1cc(Nc2cccc(C#N)c2)nc(Nc2ccccc2C)n1`, for which the growth inhibition in test [1] was 46%; in test [4] it was 95% (active). In addition, the inhibition in test [2] was 10%; in test [3], 0%. In addition, the outcome in test [5], in test [6], in test [7] and in test [8] was inactive.

Regarding `CCCCN(CCCC)CCCCNc1c2ccccc2nc2ccccc12`, the growth inhibition in test [1] and in test [4] was 100% (active) each time. Also, the inhibition in test [2] was 36%; in test [3] it was 0%. Also, the outcome in test [5], in test [6], in test [7] and in test [8] was inactive.

`CC1(C)C=C(c2ccncc2)c2cc(Cl)ccc2O1`: the figures for the growth inhibition in test [1] and in test [4] were 22% and 97% (active), respectively. Moreover, the values for the inhibition in test [2] and in test [3] were -4% and 1%, respectively. Besides, the result in test [5], in test [6], in test [7] and in test [8] was inactive.

In the case of `COc1ccc(N2CCN(CCCNC(=O)c3ccc(NC(=O)c4cc(Cl)cc(Cl)c4)cc3)CC2)c(OC)c1`, the values for the growth inhibition in test [1] and in test [4] were 79% (active) and 101% (active), respectively. Moreover, the inhibition in test [2] was 21%; in test [3], -4%. Besides, the outcome in test [5], in test [6], in test [7] and in test [8] was inactive.

Take `CC(Sc1n[nH]c(-c2cccs2)n1)C(=O)c1c[nH]c2ccccc12` (stereo not given): the growth inhibition in test [1] is 58% (active); in test [4], 94% (active). For the same molecule, the inhibition in test [2] is -8%; in test [3], 6%. Further, the outcome in test [5], in test [6], in test [7] and in test [8] was inactive.
